Screening results from PubChem.
This excerpt belongs to a sample that is enriched for hits.
ERK EGF block: qHTS Assay for Inhibitors of the ERK Signaling Pathway using a Homogeneous Screening Assay; Stimulation with EGF; AID 1454, 2008; HEK293-V1b, EGF-stimulated phospho-ERK AlphaScreen; Potency, µM (doses to about 11.5 µM), inactives show at the top dose activity change, negative = inhibition, usual class: inhibitors; 130,000 tested, 0.41% active;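 also: potency is read from the fitted curve at half-maximal effect; plate controls were stimulated vehicle wells for no effect and unstimulated vehicle basal for full effect; nearly all actives have a fitted effect of over 55% in size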
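Homogeneous cell-based phospho-ERK assay: HEK293/V1b cells in 1% FBS, compound 30 min then EGF 5 min, AlphaScreen luminescence. Activity normalized between DMSO and 25 nM EGF controls; AC50 from Hill modelling.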
ERK pERK EGF: Confirmation Concentration-Response Assay for Inhibitors of the ERK Signaling Pathway using a Homogeneous Screening Assay; Stimulation with EGF. shares compounds with ERK EGF block. HEK293 EGF-stimulated ERK phosphorylation, AlphaScreen. Potency, µM (top dose mostly 57.5 µM), for the others: at the top dose activity change, negative = inhibition, actives largely listed as inhibitors. 60 tested, 60% active. AID 1725, 2009
c-Raf inh: Assay for Inhibitors of the ERK Signaling Pathway using a Homogeneous Screening Assay: c-Raf Inhibition; shares compounds with ERK EGF block; c-Raf kinase inhibition, homogeneous biochemical assay; activity change, negative = inhibition, % at 76.9 µM; 70 tested, under 10 active
MEK1 kinase inh: Assay for Inhibitors of the ERK Signaling Pathway using a Homogeneous Screening Assay: MEK Inhibition. shares compounds with ERK EGF block. homogeneous MEK kinase activity assay, ERK pathway. AID 1732, 2009. 70 tested, under 10 active. Potency, µM (highest dose often 76.9 µM), inactives show top-dose activity change, negative = inhibition, usual class: inhibitors
Target sequence (Q02750 whole entry, looked up): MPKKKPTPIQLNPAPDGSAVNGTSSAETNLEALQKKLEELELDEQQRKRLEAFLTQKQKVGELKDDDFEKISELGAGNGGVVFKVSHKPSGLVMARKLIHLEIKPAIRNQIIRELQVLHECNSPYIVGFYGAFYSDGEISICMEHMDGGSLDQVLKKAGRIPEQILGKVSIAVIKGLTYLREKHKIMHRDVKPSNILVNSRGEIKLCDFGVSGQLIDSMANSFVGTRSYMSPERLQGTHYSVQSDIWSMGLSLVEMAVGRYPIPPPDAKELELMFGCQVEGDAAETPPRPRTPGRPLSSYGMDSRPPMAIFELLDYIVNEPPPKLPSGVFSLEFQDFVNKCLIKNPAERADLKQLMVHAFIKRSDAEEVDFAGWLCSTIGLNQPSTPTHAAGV
* marks the source's active call; other numbers are inactive results; ? = inconclusive; . = no result shown; ! = not confirmed by another sample; [ ] = remark or other dose. Calls follow the shape of the dose curve; as a rule, active = well fitted curve in the direction sought with a large enough effect; inconclusive = small, poorly fitted or top-dose-only effect, or another doubt; inactive = no such curve, though single readings can be large; an effect the other way counts as inactive or inconclusive.

SMILES	ERK EGF block	others
O=C(COc1ccccc1F)N1CCN(CCN2C(=O)c3cccc4cccc(c34)C2=O)CC1	-6.8%
CN1CCN(c2ccc(S(C)(=O)=O)cc2[N+](=O)[O-])CC1	-3.3%
Cc1ccc(S(=O)(=O)N(C)C/N=C(\N)N[N+](=O)[O-])cc1	-6.2%
CCC(C)N1C(=O)/C(=C\c2ccc(N3CCCCCC3)cc2)C(=O)NC1=S (stereo not given)	0.7%
CN(C)CCc1nn[nH]n1	-1.1%
CC(C)C1C(=O)N2CCCC2[C@]2(O)O[C@@](NC(=O)[C@@H]3C=C4c5cccc6[nH]cc(c56)C[C@H]4N(C)C3)(C(C)C)C(=O)N12 (stereo not given in full)	-3.0%
O=c1[nH]c(O)c(/C=C2/C=CC(c3cc(Cl)ccc3Cl)=N2)c(=O)[nH]1	28.2µM*
O=S(=O)(c1ccc(F)cc1)N1CCCC1c1cccnc1 (stereo not given)	5.7%[57.5 µM]
Clc1ccc([C@@H](OCCN2CCCCC2)c2ccccc2)cc1	-13.7%[25.7 µM]
Cc1ccc(C2N3CCCN23)cc1 (stereo not given)	7.3%[57.5 µM]
CCC12CCCN3CCC4(c5ccc(OC)c(O)c5N(C(C)=O)C4CC1)C32 (stereo not given)	-13.9%
O=C(Nc1cccc(F)c1)N1CCC2(CC1)CCN(C(=O)Oc1ccccc1)CC2	-5.2%
CCNC(=O)[C@@H]1O[C@@H](n2cnc3c(N)ncnc32)[C@H](O)[C@H]1O	-13.6%
CCOc1ccc(C2CC(c3c(O)n(C)c(=O)n(C)c3=O)=NN2)cc1 (stereo not given)	-5.1%[57.5 µM]
CCN1C(=O)NC(=O)/C(=C/c2cc(C)n(-c3sc(C)c(C)c3C#N)c2C)C1=O	?	ERK pERK EGF=-3.8%;c-Raf inh=-9.2;MEK1 kinase inh=?
O=C(O)[C@H]1[C@H]2CN[C@H](C(=O)O)[C@H]21	-4.1%
O=C1Nc2ccccc2C2(CCN(CCc3ccc(C(F)(F)F)cc3)CC2)O1	31.6µM*
O=[N+]([O-])c1cc(F)c(N2CCCC2)cc1N1CCNCC1	-5.8%
CC(CCc1ccccc1)NCCC#N (stereo not given)	-4.5%[57.5 µM]
CCn1nc(-c2cccs2)nc2c(=O)n(C)c(=O)nc1-2	.	c-Raf inh=?;MEK1 kinase inh=0.891µM*
CCN(CC)c1ccc(C=C2C(=O)NC(=S)NC2=O)cc1	28.2µM*
O=c1c2ccccc2nc(-c2ccccc2)n1-c1ccccc1	-7.9%[57.5 µM]
CN1CCN(c2ccc(S(=O)(=O)C(F)(F)F)cc2[N+](=O)[O-])CC1	-6.3%
CC(C)OC(=O)C1C2c3ccccc3C(c3ccccc32)C1C(=O)O (stereo not given)	6.9%
Cc1ccc(N2C(=O)NC(=O)/C(=C\c3cc(C)n(-c4sc5c(c4C#N)CCCC5)c3C)C2=O)cc1	-0.4%
SMILES	ERK EGF block	others
O=C(O)[C@H]1NC[C@H]2C[C@H]21	3.1%
CC(C)OP(=O)(O)NC(=O)c1ccccc1	2.7%
CC(C)=CCCC1(C)C=Cc2c(O)c3c(c(CC=C(C)C)c2O1)OC12C(=CC4CC1C(C)(C)OC2(C/C=C(/C)C(=O)O)C4O)C3=O (stereo not given)	37.4%
CC(=O)Oc1c2c(c(CC=C(C)C)c3c1C(=O)C1=CC4CC5C(C)(C)OC(C/C=C(\C)C(=O)O)(C4=O)[C@]15O3)OC(C)(CCC=C(C)C)C=C2 (stereo not given in full)	12.6µM*
S=P(NC1CCCCC1)(N1CC1)N1CC1	0.3%[57.5 µM]
CCn1nc(-c2ccccc2)nc2c(=O)n(C)c(=O)nc1-2	0.4%	c-Raf inh=?;MEK1 kinase inh=0.631µM*
O=C1NC(=O)N(Cc2ccc(F)cc2)C(=O)/C1=C\c1ccoc1	-4.3%[57.5 µM]
O=C(Oc1ccccc1)N1CCC2(CCN(Cc3ccncc3)CC2)CC1	-0.2%
O=C(O)c1cccc2c1NC(C(=O)O)C1CC(Sc3ccccc3[N+](=O)[O-])C(Cl)C21 (stereo not given)	18.5%
CCn1nc(/C=C/c2ccccc2)nc2c(=O)n(C)c(=O)nc1-2	-2.5%
Oc1ccc(C2NCc3ccccc3-n3cccc32)cc1Cl (stereo not given)	5.2%
CN(C)c1ccc(/C=C2\C(=O)NC(=O)N(Cc3ccc(F)cc3)C2=O)cc1	4.7%[57.5 µM]
O=C(N/N=C\C1C(=O)NC(=S)N(c2ccccc2)C1=O)c1ccc(O)cc1 (stereo not given)	-2.3%
CC1OC(=O)C(C(C)C)NC(=O)C(C(C)C)OC(=O)C(C(C)C)NC(=O)C(C)OC(=O)C(C(C)C)NC(=O)C(C(C)C)OC(=O)C(C(C)C)NC(=O)C(C)OC(=O)C(C(C)C)NC(=O)C(C(C)C)OC(=O)C(C(C)C)NC1=O (stereo not given)	7.4%
